Assay results published in PubChem BioAssay AID1259421 (Broad Institute, 2018).
“And” between values parts separate entries of the source, which are not always exact repeats. Equal values may be shown once. Among all 6,400 compounds or so, about 610 (9.5%) were called active. Rule as the data show it: active = activity change below about -70%; inconclusive = no clear call, values can overlap the other calls; inactive = above that. For the sample, actives were picked, then their nearest neighbours and some compounds at random.

Test: Toxoplasma gondii ME49Luc growth in HeLa cells, luciferase, no IFN-y, primary screen (AID 1259421)
Details: T. gondii ME49Luc in HeLa, 72 h, stronger effect = lower value, concentration not given here

Compound	activity change, negative = inhibition
Fc1cc(-c2cccc3ncc(-c4cnn(C5CCNCC5)c4)nc23)cc(F)c1CN1CCOCC1	6.9% (inactive)
C[C@@H]1CN(Cc2ncccn2)C[C@H]1c1nc2c(cnn2C2CCOCC2)c(=O)[nH]1	4.49% (inactive)
N#Cc1cc2c(OCC(O)CN3CCN(C(c4ccccc4)c4ccccc4)CC3)cccc2[nH]1 (stereo not drawn)	-30% (inactive)
O=C1CSC(=O)N1	20.7% (inactive)
CCCN(CCC)CC1CCCCN1CCNC(=O)N1c2ccccc2C(=O)Nc2cccnc21 (stereo not drawn)	3.45% (inactive)
CC(C)(C)n1nc(-c2ccc(Cl)cc2)c2c(N)ncnc21	-91.7% (active)
c1cnc2cc3c(cc2n1)C1CNCC3C1	5.57% (inactive)
CC[C@@]1(O)C(=O)OCc2c1cc1n(c2=O)Cc2cc3c(CN(C)C)c(O)ccc3nc2-1	-89.6% (active)
O=C(Nc1cccc(Cl)c1)Nc1ncc(CCNc2ncnc3ccsc23)s1	-92.1% (active)
CCC(=O)Nc1cccc(Oc2nc(Nc3ccc(N4CCN(C)CC4)cc3OC)ncc2Cl)c1	7.36% (inactive)
COc1ccc(-c2cc(=O)c3c(O)cc(O)cc3o2)cc1	127% (inactive)
Cc1onc(-c2ccccc2)c1C(=O)NC1C(=O)N2[C@@H]1SC(C)(C)[C@@H]2C(=O)O (stereo partly drawn)	8.03% (inactive)
CC(=O)O[C@]1(C(C)=O)CC[C@H]2[C@@H]3C=C(C)C4=CC(=O)CC[C@@H]4[C@H]3CC[C@@]21C	8.45% (inactive)
COc1c(O)cc2oc3cc(O)c(CC=C(C)C)c(O)c3c(=O)c2c1CC=C(C)C	-80.8% (active)
CCC(CC)(CC(=O)Nc1cccc(/C=C/c2nc(C3CCC3)cs2)c1)C(=O)O	41.5% (inactive)
COC(=O)c1ccc2c(C(=Nc3ccc(N(C)C(=O)CN4CCN(C)CC4)cc3)c3ccccc3)c(O)[nH]c2c1	-75.7% (active)
CON(C)C(=O)N1N=C(c2cc(F)ccc2F)S[C@@]1(CCCN)c1ccccc1	-53.7% (inactive)
CCC[C@@H]1C[C@@H](C(=O)NC(C(C)Cl)[C@H]2O[C@H](SC)[C@H](O)[C@@H](O)[C@H]2O)N(C)C1 (stereo partly drawn)	-1.81% (inactive) and 9.35% (inactive)
Nc1ncnc2c1c(-c1cccc(OCc3ccccc3)c1)cn2C1CC(CN2CCC2)C1 (stereo not drawn)	-81.2% (active)
O=c1cc(-c2ccccc2)oc2c(O)c(O)ccc12	-85.8% (active)
COc1ccc(C(=O)/C=C/c2ccccc2)cc1	157% (inactive)
C#C[C@]1(O)CC[C@@H]2C3[C@H](C)CC4=C(CCC(=O)C4)[C@H]3CC[C@@]21C (stereo partly drawn)	5.27% (inactive)
O=c1[nH]c(=O)c2cn[nH]c2[nH]1	-8.15% (inactive)
